Laboratory results taken from the supplement of paper PMC3545927.
The other results are listed elsewhere or left out. No count for the full screen is at hand.

Biological target: furin, P09958
Experiment: furin cleavage Z-score vs untreated control; higher = more cleavage, active = 3.5 or more, inactive = 1 or less, 8 variable residues between constant flanks
Procedure, shortened: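 Reactions of 0.01 ml ran for 7.5, 15 or 30 min in 50 mM HEPES pH 7.5 with CaCl2 and NaCl, at 1:10 enzyme:substrate. In them, purified furin acted on bead-held 8-mer peptides fused to a cDNA oligonucleotide. The cleavage Z-score was obtained by lowess-adjusting log sequencing counts of released DNA against furin-free reactions and scaling by median absolute deviation.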

Sequence of furin, P09958 (P09958 whole entry): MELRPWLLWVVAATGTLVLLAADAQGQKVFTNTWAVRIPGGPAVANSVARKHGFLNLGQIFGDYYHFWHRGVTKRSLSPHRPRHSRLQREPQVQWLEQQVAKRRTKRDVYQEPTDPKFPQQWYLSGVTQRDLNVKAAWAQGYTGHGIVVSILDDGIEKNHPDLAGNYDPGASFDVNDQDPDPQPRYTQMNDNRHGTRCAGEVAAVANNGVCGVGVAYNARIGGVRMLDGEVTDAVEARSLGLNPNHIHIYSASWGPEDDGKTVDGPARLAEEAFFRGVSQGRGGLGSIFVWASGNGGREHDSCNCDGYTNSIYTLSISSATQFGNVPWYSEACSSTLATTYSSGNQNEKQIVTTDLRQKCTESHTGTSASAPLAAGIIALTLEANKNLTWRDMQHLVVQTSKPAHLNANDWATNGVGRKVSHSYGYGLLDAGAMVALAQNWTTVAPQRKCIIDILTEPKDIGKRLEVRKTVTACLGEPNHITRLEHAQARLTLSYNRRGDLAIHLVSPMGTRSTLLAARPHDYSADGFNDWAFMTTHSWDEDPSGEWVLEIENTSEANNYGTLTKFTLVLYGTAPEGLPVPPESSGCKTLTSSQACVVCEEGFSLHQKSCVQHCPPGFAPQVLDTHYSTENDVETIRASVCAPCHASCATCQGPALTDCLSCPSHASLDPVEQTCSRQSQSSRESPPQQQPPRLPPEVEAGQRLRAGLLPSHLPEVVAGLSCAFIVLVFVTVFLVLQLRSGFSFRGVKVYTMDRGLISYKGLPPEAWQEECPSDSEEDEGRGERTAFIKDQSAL

Sequence | furin cleavage Z-score (7.5 min) | furin cleavage Z-score (15 min) | furin cleavage Z-score (30 min)
CATGMTTDNLAGNASASA [HC1212] | -0.509 (inactive) | 1.51 | -0.989 (inactive)
CAHLNSTALNAGNASASA [HC371] | 1.65 | 0.509 (inactive) | 0.52 (inactive)
CAVEPVVFSQAGNASASA [HC646] | -0.426 (inactive) | 0.0995 (inactive) | -0.8 (inactive)
CASMPCSAHLAGNASASA [HC2486] | -0.177 (inactive) | 1.03 | -0.00604 (inactive)
CAQEECSQHLAGNASASA [HC1682] | -0.746 (inactive) | 0.819 (inactive) | 1.15
CARQARRVGGAGNASASA [FS-1766] | -0.614 (inactive) | -0.316 (inactive) | -0.000733 (inactive)
CARKIRTVGNAGNASASA [FS-1726] | 5.44 (active) | 7.79 (active) | 7.77 (active)
CACVIGGAGNAGNASASA [HC445] | -1.36 (inactive) | -2.02 (inactive) | -1.24 (inactive)
CARKIRVNGTAGNASASA [FS-2422] | -0.334 (inactive) | 0.321 (inactive) | -1.68 (inactive)
CARQVRGVTQAGNASASA [FS-2447] | -1.36 (inactive) | 0.0563 (inactive) | 0.556 (inactive)
CARQVRCVGNAGNASASA [FS-3045] | 3.15 | 3.4 | 5.33 (active)
CASGFVSLLAAGNASASA [HC359] | 0.181 (inactive) | 0.268 (inactive) | 0.641 (inactive)
CAVFTDNSSPAGNASASA [HC765] | -0.215 (inactive) | -0.103 (inactive) | 0.299 (inactive)
CAEPLDLPPIAGNASASA [HC1598] | 0.806 (inactive) | 1.44 | 0.441 (inactive)
CAVPSTEDLVAGNASASA [HC1097] | -2.52 (inactive) | -0.505 (inactive) | 0.561 (inactive)
CARVRRAVRIAGNASASA [FS-2107] | 2.88 | 2.85 | 5.12 (active)
CARVRRRSVQAGNASASA [FS-3175] | 0.273 (inactive) | 0.235 (inactive) | 0.754 (inactive)
CARVRRANTFAGNASASA [FS-2622] | 3.44 | 5.83 (active) | 5.99 (active)
CAAVRRLVGNAGNASASA [FS-1667] | -1.38 (inactive) | -1.34 (inactive) | -1.08 (inactive)
CARVRRLVRHAGNASASA [FS-3240] | 12.5 (active) | 11.6 (active) | 9.85 (active)
CARVMRWNSKAGNASASA [FS-3120] | -0.31 (inactive) | 0.804 (inactive) | 2.88

Sequence | furin cleavage Z-score (7.5 min) | furin cleavage Z-score (15 min) | furin cleavage Z-score (30 min)
CAASRQAEVIAGNASASA [HC1030] | -0.216 (inactive) | -0.538 (inactive) | -1.56 (inactive)
CARVRRAWVIAGNASASA [FS-3124] | 1.98 | 4.98 (active) | 7.77 (active)
CAYQATVCARAGNASASA [HC955] | 1.06 | 0.432 (inactive) | -1.24 (inactive)
CAYFVRVQGLAGNASASA [HC616] | 0.749 (inactive) | 0.0281 (inactive) | 0.654 (inactive)
CALSTGLIHLAGNASASA [HC503] | 1.35 | 0.833 (inactive) | 1.12
CAAAQGYKVLAGNASASA [HC783] | 0.259 (inactive) | 0.477 (inactive) | -0.5 (inactive)
CADPDLSDGSAGNASASA [HC1359] | -1.03 (inactive) | -0.792 (inactive) | -0.78 (inactive)
CAVVCCSMSGAGNASASA [HC2096] | -0.582 (inactive) | -1.33 (inactive) | -0.463 (inactive)
CARLRRFQKGAGNASASA [FS-2714] | -0.592 (inactive) | -0.736 (inactive) | -0.569 (inactive)
CARQRRAAKGAGNASASA [FS-3230] | 5.82 (active) | 8.24 (active) | 7.16 (active)
CARHRRAAGGAGNASASA [FS-2144] | 5.47 (active) | 4.69 (active) | 5.6 (active)
CARILRSAWGAGNASASA [FS-2684] | -1.8 (inactive) | 0.635 (inactive) | 0.838 (inactive)
CARQRRAAGGAGNASASA [FS-2588] | 4.04 (active) | 2.03 | 3.5 (active)
CARIRRNAKGAGNASASA [FS-1723] | 9.77 (active) | 9.21 (active) | 7.23 (active)
CARQRRPHGGAGNASASA [FS-2765] | -0.899 (inactive) | -0.697 (inactive) | -0.913 (inactive)
CARQKKTTGGAGNASASA [FS-3034] | -1.15 (inactive) | -0.895 (inactive) | -0.562 (inactive)
CARHRRIHSGAGNASASA [FS-2945] | -0.899 (inactive) | -0.653 (inactive) | -0.511 (inactive)
CARPLRDAGGAGNASASA [FS-2357] | 0.0621 (inactive) | -0.105 (inactive) | -0.644 (inactive)
CASWLGNIIMAGNASASA [HC1574] | -0.174 (inactive) | -0.173 (inactive) | 0.459 (inactive)
CAEVVTSTAVAGNASASA [HC2223] | -1.08 (inactive) | 1.73 | 0.704 (inactive)
CAGDDLVVICAGNASASA [HC1529] | -1.44 (inactive) | -0.0771 (inactive) | -0.978 (inactive)
